Where a name gives a salt, the structure may show the parent alone. ± gives the standard deviation of the averaged measurements.
Assays:
Test in all cases: growth (OD600 after 10 h); higher = more growth (less inhibition)
[1] = test system: E. coli TESEC Alr+ wild-type control; conditions: compound 0.1 mM; raw OD600 reference: median of DMSO wells 0.241, cell-free background 0.041
Experimental: (§1)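 TESEC Mtb Alr E. coli, or the Alr+ wild-type control, in 384-well plates with Prestwick library compounds at 0.1 mM and 1% DMSO, across arabinose induction levels of 1E3 to 1E7 nM. Growth is read as OD600 after 10 h at 37 °C in triplicate biological replicates.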

E. coli TESEC Mtb Alr [2] = conditions: compound 0.1 mM
Experimental: as §1

E. coli TESEC Mtb Asd = conditions: compound 0.1 mM
Experimental: (§2)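 TESEC E. coli strains in which the native enzyme is deleted and replaced by arabinose-inducible Mtb Asd, DapB, CysH or TrpD, each grown in its selective medium. Strains were screened against the Prestwick library at 0.1 mM and 1% DMSO in 384-well format at low and high arabinose induction. Growth is read as OD600 after 10 h in triplicate.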

E. coli TESEC Mtb DapB = conditions: compound 0.1 mM
Experimental: as §2

[3] = test system: E. coli TESEC Alr+ wild-type control; conditions: compound 0.1 mM; raw OD600 reference: median of DMSO wells 0.49, cell-free background 0.052
Experimental: (§3)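 TESEC Mtb Alr E. coli (ΔaraC ΔtolC ΔentC Δalr ΔdadX, arabinose-inducible Mtb Alr) or the Alr+ wild-type control strain, grown in defined M9-fructose medium without D-alanine in 96-well plates with Prestwick library compounds at 0.1 mM and 1% DMSO. Low Alr induction is 0.1 µM arabinose and high induction is 10 mM arabinose.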

E. coli TESEC Mtb Alr [4] = conditions: compound 0.1 mM; remark: listed apart in the source
Experimental: as §3

[5] = arabinose 1000 nM, raw OD600 reference: median of DMSO wells 0.294, cell-free background 0.041
[6] = arabinose 10000 nM, raw OD600 reference: median of DMSO wells 0.264, cell-free background 0.041
[7] = arabinose 100000 nM, raw OD600 reference: median of DMSO wells 0.201, cell-free background 0.041
[8] = arabinose 1000000 nM, raw OD600 reference: median of DMSO wells 0.193, cell-free background 0.041
[9] = arabinose 10000000 nM, raw OD600 reference: median of DMSO wells 0.146, cell-free background 0.041
[10] = arabinose induction (level): High, raw OD600 reference: median of DMSO wells 0.331, cell-free background 0.041
[11] = arabinose induction (level): Low, raw OD600 reference: median of DMSO wells 0.417, cell-free background 0.041
[12] = arabinose induction (level): High, raw OD600 reference: median of DMSO wells […], cell-free background 0.041
[13] = arabinose induction (level): Low, raw OD600 reference: median of DMSO wells 0.227, cell-free background 0.041
[14] = arabinose 100 nM, raw OD600 reference: median of DMSO wells 0.413, cell-free background 0.052
[15] = arabinose 10000000 nM, raw OD600 reference: median of DMSO wells […], cell-free background 0.052

| SMILES | growth [1] | growth (E. coli TESEC Mtb Alr [2]; [5]) | growth (E. coli TESEC Mtb Alr [2]; [6]) | growth (E. coli TESEC Mtb Alr [2]; [7]) | growth (E. coli TESEC Mtb Alr [2]; [8]) | growth (E. coli TESEC Mtb Alr [2]; [9]) | growth (E. coli TESEC Mtb Asd; [10]) | growth (E. coli TESEC Mtb Asd; [11]) | growth (E. coli TESEC Mtb DapB; [12]) | growth (E. coli TESEC Mtb DapB; [13]) | growth [3] | growth (E. coli TESEC Mtb Alr [4]; [14]) | growth (E. coli TESEC Mtb Alr [4]; [15]) |
| --- | --- | --- | --- | --- | --- | --- | --- | --- | --- | --- | --- | --- | --- |
| NNc1nncc2ccccc12 [Hydralazine hydrochloride] | 0.142 ± 0.0062 | 0.262 ± 0.022 | 0.256 ± 0.0092 | 0.174 ± 0.013 | 0.12 ± 0.0069 | 0.13 ± 0.0019 | 0.206 ± 0.017 | 0.25 ± 0.021 | 0.19 ± 0.0027 | 0.229 ± 0.033 | 0.448 ± 0.049 | 0.404 ± 0.0077 | 0.304 ± 0.018 |
| CN(C)CCN(Cc1ccccc1)c1ccccn1 [Tripelennamine hydrochloride] | 0.203 ± 0.0015 | 0.281 ± 0.0071 | 0.254 ± 0.0058 | 0.181 ± 0.0046 | 0.184 ± 0.003 | 0.133 ± 0.004 | 0.232 ± 0.055 | 0.329 ± 0.1 | 0.177 ± 0.0099 | 0.209 ± 0.027 | 0.537 ± 0.091 | 0.406 ± 0.0074 | 0.307 ± 0.0053 |
| CCN(CC)CCOC(=O)C(Cc1cccc2ccccc12)CC1CCCO1 (stereo unspecified) [Nafronyl oxalate] | 0.15 ± 0.0052 | 0.219 ± 0.0043 | 0.255 ± 0.014 | 0.157 ± 0.0057 | 0.0991 ± 0.0023 | 0.151 ± 0.0053 | 0.127 ± 0.0055 | 0.309 ± 0.11 | 0.184 ± 0.019 | 0.174 ± 0.008 | 0.464 ± 0.015 | 0.407 ± 0.0062 | 0.293 ± 0.015 |
| c1cnc(N2CCN(Cc3ccc4c(c3)OCO4)CC2)nc1 [Piribedil hydrochloride] | 0.2234 ± 0.0017 | 0.273 ± 0.0036 | 0.256 ± 0.0059 | 0.179 ± 0.01 | 0.166 ± 0.0044 | 0.14 ± 0.0043 | 0.218 ± 0.013 | 0.399 ± 0.027 | 0.178 ± 0.01 | 0.202 ± 0.013 | 0.512 ± 0.077 | 0.398 ± 0.014 | 0.366 ± 0.01 |
| Nc1ccc(S(=O)(=O)c2ccc(N)cc2)cc1 [Dapsone] | 0.256 ± 0.0028 | 0.282 ± 0.019 | 0.23 ± 0.0077 | 0.227 ± 0.019 | 0.1616 ± 0.0011 | 0.141 ± 0.0065 | 0.433 ± 0.092 | 0.339 ± 0.012 | 0.214 ± 0.0025 | 0.25 ± 0.058 | 0.491 ± 0.054 | 0.422 ± 0.01 | 0.367 ± 0.018 |
| CS(=O)(=O)c1ccc([C@@H](O)[C@@H](CF)NC(=O)C(Cl)Cl)cc1 [Florfenicol] | 0.0412 ± 0.0009 | 0.0406 ± 0.00059 | 0.0395 ± 0.0002 | 0.04123 ± 0.0004 | 0.03917 ± 0.00012 | 0.0409 ± 0.00017 | 0.054 ± 0.0047 | 0.0538 ± 0.0014 | 0.0485 ± 0.0014 | 0.0488 ± 0.001 | 0.05113 ± 0.00023 | 0.05607 ± 0.00047 | 0.0524 ± 0.0018 |
| COc1ccccc1OCC(O)CO (stereo unspecified) [Guaifenesin] | 0.238 ± 0.0069 | 0.306 ± 0.021 | 0.274 ± 0.0056 | 0.191 ± 0.0043 | 0.19 ± 0.0056 | 0.141 ± 0.0035 | 0.427 ± 0.031 | 0.377 ± 0.14 | 0.192 ± 0.013 | 0.228 ± 0.023 | 0.535 ± 0.093 | 0.408 ± 0.011 | 0.345 ± 0.015 |
| COCC1=C(C(=O)OC(C)OC(=O)OC(C)C)N2C(=O)[C@@H](NC(=O)/C(=N\OC)c3csc(N)n3)[C@H]2SC1 (stereo partly specified) [Cefpodoxime proxetil] | 0.2132 ± 0.002 | 0.116 ± 0.0091 | 0.0588 ± 0.0019 | 0.22 ± 0.011 | 0.166 ± 0.008 | 0.165 ± 0.0036 | 0.215 ± 0.051 | 0.179 ± 0.034 | 0.202 ± 0.05 | 0.285 ± 0.049 | 0.425 ± 0.044 | 0.0545 ± 0.0063 | 0.278 ± 0.016 |
| O=S(=O)(O)CCS [Mesna] | 0.2377 ± 0.0019 | 0.282 ± 0.0091 | 0.28 ± 0.0078 | 0.193 ± 0.012 | 0.206 ± 0.016 | 0.13 ± 0.0052 | 0.341 ± 0.079 | 0.371 ± 0.058 | 0.204 ± 0.009 | 0.214 ± 0.046 | 0.513 ± 0.074 | 0.4246 ± 0.0021 | 0.337 ± 0.0046 |
| CC(=O)[C@@]1(O)CC[C@H]2[C@@H]3C[C@H](C)C4=CC(=O)C=C[C@]4(C)[C@@]3(F)[C@@H](O)C[C@@]21C [Fluorometholone] | 0.235 ± 0.021 | 0.308 ± 0.011 | 0.248 ± 0.011 | 0.2 ± 0.018 | 0.13 ± 0.007 | 0.153 ± 0.0031 | 0.457 ± 0.013 | 0.428 ± 0.019 | 0.209 ± 0.0065 | 0.272 ± 0.017 | 0.447 ± 0.013 | 0.423 ± 0.007 | 0.334 ± 0.049 |
| COc1ccc2cc(CCC(C)=O)ccc2c1 [Nabumetone] | 0.168 ± 0.0082 | 0.208 ± 0.028 | 0.2236 ± 0.0013 | 0.152 ± 0.012 | 0.109 ± 0.0058 | 0.14 ± 0.0083 | 0.304 ± 0.073 | 0.247 ± 0.04 | 0.175 ± 0.0022 | 0.187 ± 0.0098 | 0.485 ± 0.0083 | 0.399 ± 0.01 | 0.297 ± 0.017 |
| COc1ccc(-c2ccc(=N)n(CCCC(=O)O)n2)cc1 [Gabazine bromide] | 0.247 ± 0.012 | 0.279 ± 0.029 | 0.262 ± 0.007 | 0.225 ± 0.027 | 0.19 ± 0.0086 | 0.148 ± 0.0044 | 0.232 ± 0.02 | 0.342 ± 0.055 | 0.206 ± 0.0056 | 0.208 ± 0.021 | 0.599 ± 0.11 | 0.402 ± 0.0095 | 0.341 ± 0.0049 |

— the supplement of paper PMC9262897, “Low-cost anti-mycobacterial drug discovery using engineered E. coli” (Nature Communications, 2022)
